# High-throughput results: PubChem, Broad Institute
# A selection: hits, their analogues and other compounds. The true share with any hit is near 4.8%.
# HIF activator – HIF pathway transcriptional activators, primary screen, cell-based, U2OS HRE-luciferase, luminescence; U2OS HRE-luciferase reporter; normalized: DMSO 0%, desferrioxamine 100%; activation, % at 7.5 µM (by protocol); 300,000 tested, 0.32% active;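 active = mean activation of at least 10% of the iron chelator positive control signal, with at least half of replicates also reaching 10%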
# AI-2 QS modul – Vibrio harveyi AI-2 quorum sensing modulators, primary screen, JMH597 strain, luminescence/OD600 ratio | activity change, % at 7.5 µM | 300,000 tested, 0.4% active | Vibrio harveyi JMH597 AI-2 luminescence/OD600 ratio, 9 h; hits give low values; strain lacks LuxN and CqsS sensors; 0 = neutral-control median; in the data active = activity change below about -75%, passing the limit was not always enough;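 also: luminescence divided by OD600 gain over 9 h not by final OD600 alone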
# SUMO Mot1 rescue – yeast Mot1-301 growth rescue at high temperature, primary screen, SUMOylation pathway inhibitor project, S. cerevisiae, ATP luminescence, 38.5C. growth rescue, % at 18.8 µM. AID 2716, 2010. S. cerevisiae Mot1-301 growth rescue; percent above DMSO median, 100 means doubled. 320,000 tested, 1% active;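 active = every valid replicate shows activation above 250% relative to neutral control wells; inactive = the rest, any valid replicate at or below 250%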;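 also: OY570 slx delta 5 strain wells were the positive control but not used for scaling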
# ALR inh – inhibitors of human ALR sulfhydryl oxidase, primary screen, biochemical, H2O2 detection, HRP-luminol luminescence, single point | FAD-linked sulfhydryl oxidase ALR (Homo sapiens), P55789 | purified ALR, DTT oxidation | inhibition, % (concentration not given with the values) | 290,000 tested, 3.8% active | AID 485317, 2010;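 active = mean replicate inhibition above about 79%, with every replicate also reaching it, limit read from the data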
# Target sequence (P55789 whole entry, looked up): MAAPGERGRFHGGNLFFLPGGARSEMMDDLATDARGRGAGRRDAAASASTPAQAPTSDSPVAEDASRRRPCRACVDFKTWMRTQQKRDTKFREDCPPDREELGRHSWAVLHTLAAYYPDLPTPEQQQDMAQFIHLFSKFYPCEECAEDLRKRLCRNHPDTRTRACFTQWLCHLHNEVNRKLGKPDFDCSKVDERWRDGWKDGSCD
# * hit, by the source's call; · = no result given.
SMILES,HIF activator,AI-2 QS modul,SUMO Mot1 rescue,ALR inh
CN1CCN(c2ccc(-c3cccc(NC(=O)COc4ccc(Cl)cc4Cl)c3)nn2)CC1,1,4,-15,-4
CCN=c1scc(-c2ccco2)n1/N=C/c1ccc(O)cc1,2,4,-12,-4
OC(COCc1ccccc1)CN1CCN(c2ccccc2)CC1 (stereo unspecified),-1,3,8,82*
COc1ccccc1N1CCN(S(=O)(=O)/C=C/c2ccccc2)CC1,0,30,·,-2
COc1cccc(CNn2cnnc2)c1O,0,·,15,85*
COc1ccc(NC2CCCN(C(=O)CCCn3cncn3)C2)cc1OC (stereo unspecified),0,4,-10,94*
O=C(CN1CCOCC1)NNc1c2ccccc2nc2ccccc12,0,9,4,98*
Cc1cc2c(Nc3cccc(O)c3)ncnc2s1,-19,6,28,99*
COc1cc(-c2nc(=S)[nH][nH]2)cc(OC)c1OC,0,23,232,99*
CCOc1ccc(S(=O)(=O)N2CCCCC2)cc1NC(=O)CN1C(=O)NC(C)(c2ccc(C)cc2)C1=O (stereo unspecified),0,12,49,-2
CCOC(=O)c1nnc(-c2cccs2)nc1Oc1ccc(Cl)cc1,0,40,-12,92*
COC(=O)C1N[C@@H]([C@@H](NC(=O)COc2ccccc2)C(=O)Nc2ccc(OC)cc2)SC1(C)C (stereo partly specified),0,7,7,-5
Cc1nccc(-c2sc(-c3cccs3)nc2C)n1,4,3,16,85*
COc1cc(/C=C2/SC(=S)N(c3c(C)n(C)n(-c4ccccc4)c3=O)C2=O)ccc1O,0,21,13,90*
COc1ccc(CCNC(=O)CS(=O)Cc2nc(-c3ccccc3F)oc2C)cc1OC (stereo unspecified),0,2,-13,99*
COc1ccc(/C=C2\CN(Cc3ccccc3)C/C(=C\c3ccc(OC)c(O)c3)C2=O)cc1O,-5,22,8,·
COc1ccccc1N1CCN(/N=C(\C)c2ccccc2O)CC1,-20,21,-18,1
NS(=O)(=O)c1ccc(NC(=O)COC(=O)Cn2cnc3ccccc3c2=O)cc1,·,·,-18,-13
CC(C)c1c(O)nc(SCC(=O)Nc2ccc3c(c2)CCC3)[nH]c1=O,0,8,50,99*
CCn1c(SCC(=O)Nc2ccccc2OC)nc(O)cc1=O,-1,10,16,98*
O=C(c1ccsc1)N1CCCC(Nc2ccc(F)c(F)c2)C1 (stereo unspecified),0,38,-7,57
Nc1ccccc1C(=O)NNc1c2ccccc2nc2ccccc12,2,21,8,98*
Cc1ccc(C)c(N2CCN(C(=S)NC3CCCCC3)CC2)c1,-1,20,-11,7
O=C(CSc1nc(O)cc(=O)n1-c1ccc(Cl)c(Cl)c1)Nc1ccc(Cl)cc1Cl,0,11,3,98*
Cc1ccc2c(c1)c1c(n2CC(O)CNC(CO)(CO)CO)CCCC1 (stereo unspecified),·,14,237,96*
SMILES,HIF activator,AI-2 QS modul,SUMO Mot1 rescue,ALR inh
Cc1cc(C)c(S(=O)(=O)NCC2CCC(C(=O)NCCCN3CCC(C)CC3)CC2)c(C)c1 (stereo unspecified),0,4,7,-16
Cc1ccsc1C(=O)NCc1ccc(F)cc1,-1,19,10,-13
Cc1cc(NC(=O)CCC(=O)N(Cc2cccs2)C(C)(C)C(=O)NC2CCCCC2)no1,0,34,65,·
O=C(c1cc(N2C(=O)C3C4CCC(C4)C3C2=O)ccc1Cl)N1CCN(c2ccc(F)cc2)CC1 (stereo unspecified),0,15,221,·
COc1cc2oc(-c3ccc(O)cc3)cc(=O)c2c(OC)c1O,-18,12,-11,·
Cc1cc(Nc2nc3ccccc3nc2Cl)n(-c2ccccc2)n1,1,20,-24,96*
COC(=O)CCN(C)CCC(=O)OC,0,10,24,96*
CC(C)(Oc1ccc(Cl)cc1)C(=O)Nc1ccc(S(=O)(=O)Nc2ncccn2)cc1,0,4,-4,0
O=C(Nc1cccs1)Nc1c(F)cc(F)cc1Br,0,15,3,96*
O=C(O)C1Cc2ccccc2CN1S(=O)(=O)c1ccc2ccccc2c1 (stereo unspecified),-1,-10,2,95*
COC(=O)[C@@]12OC[C@]34[C@H]([C@@H](O)[C@@H]1O)[C@@]1(C)C(=O)C(O[C@@H]5OC(CO)[C@@H](O)[C@@H](O)[C@@H]5O)=C[C@@H](C)[C@@H]1C[C@H]3OC(=O)[C@H](OC(=O)/C=C(\C)C(C)(C)OC(C)=O)[C@@H]24 (stereo partly specified),·,·,-14,·
CNC(=O)Cn1nc(-c2ccc(Cl)cc2)c2ccccc2c1=O,-1,23,1,-6
C/C(=N\NC(=S)Nc1c(C)cccc1C)c1ccc(O)cc1,0,-3,-6,87*
O=C(CN(Cc1ccc2c(c1)OCO2)C(=O)CNC(=O)c1ccco1)NC1CCCCC1,0,29,335*,7
O=C(COc1ccc([N+](=O)[O-])cc1)NNC(=S)NC(=O)c1ccc(Br)cc1,1,-127*,-15,·
CCN1C(=O)[C@H]2[C@@H](c3ccc(-c4ccc(OC)cc4)cc3)N3CCCC[C@@]3(C(=O)OC)[C@H]2C1=O,0,11,788*,2
CCOc1ccc(C2Nc3ccccc3NC3=C2C(=O)CC(C)(C)C3)cc1OC (stereo unspecified),-1,·,7,98*
CCOC(=O)C(Cc1ccccc1)C(=O)Nc1cccc(C)c1 (stereo unspecified),1,9,-4,·
CCCCCCCCCCC[N+](C)(C)CC/C=C1/c2ccccc2Sc2ccc(Cl)cc21,1,-145*,29,1
CCOC(=O)C1CCN(Cc2ccc(N(C)C)cc2)CC1,·,·,-23,99*
COc1cc(C)c(CNc2cccc(C)c2)cc1C,0,5,-10,44
CC(C)COn1c(=S)[nH]c2ccccc2c1=O,1,7,·,97*
COC(=O)c1ccc(CSc2nc3c(c(=O)n2-c2ccc(F)cc2)SCC3)o1,11*,21,-5,-6
O=C(CNC(=O)c1ccc(Cl)c([N+](=O)[O-])c1)OCN1C(=O)c2ccccc2C1=O,0,20,-3,4
O=C(CSc1nnc(CNC(=O)c2ccco2)o1)Nc1ccc(Br)cc1,0,22,57,99*
SMILES,HIF activator,AI-2 QS modul,SUMO Mot1 rescue,ALR inh
COc1ccc(NC2CCCN(C(=O)c3ccccc3C(F)(F)F)C2)cc1 (stereo unspecified),1,15,-8,99*
CC(=O)NS(=O)(=O)c1ccc(NC(=O)c2cc(-c3cccs3)nc3ccccc23)cc1,0,1,4,-4
O=C(CSc1nc(N2CCOCC2)nc(N2CCOCC2)n1)Nc1ccccc1F,0,1,-5,-6
Cc1cc(C)n(C(C[N+](=O)[O-])c2ccc(Cl)cc2)n1 (stereo unspecified),0,-31,279*,-35
C[C@H](CO)N1C[C@H](C)[C@@H](CN(C)Cc2ccc(Cl)c(Cl)c2)Oc2c(NS(=O)(=O)c3cccs3)cccc2C1=O,·,·,-14,0
CN(C)C(CNC(=O)CNC(=O)Cc1cccc2ccccc12)c1ccccc1 (stereo unspecified),2,34,14,18
